Screens: PubChem, National Center for Advancing Translational Sciences (NCATS)
Rows were chosen to be rich in hits. Some 3.2% of all compounds tested hit in one or more screens of this group.
AMA1-RON2 inh = qHTS for Inhibitors of AMA1-RON; Towards Development of Antimalarial Drug Lead: Primary Screen. Plasmodium falciparum AMA1 (3D7) - RON2 peptide interaction. AlphaScreen AMA1-biotinylated RON2 peptide binding. AID 720542, 2013. Potency, µM (series often up to 58.2 µM), for inactives: top-dose activity change, negative = inhibition, hits mostly inhibitors. 0.2% of 360,000 active;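 also: 0% = vehicle wells and -100% = peptide control; nearly all actives have a fitted effect of over 45% in size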
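AMA1 (3D7) with his tag at 25 nM final met compounds first, then biotinylated RON2 peptide at 25 nM; detection used donor plus acceptor beads, 10 µg/mL apiece, read by AlphaScreen after 30 min at room temperature.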
AmpC inh detg = qHTS Inhibitors of AmpC Beta-Lactamase (assay with detergent) | AmpC hydrolysis of nitrocefin, absorbance 480 nm, 0.01% Triton | 0.041% of 370,000 active | Potency, µM (top dose mostly 114 µM), for inactives: at the top dose activity change, negative = inhibition, most hits filed as inhibitors;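 also: 0% = no-compound wells and -100% = no-enzyme wells; nearly all actives have a fitted effect of over 25% in size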
Target sequence (P00811 whole entry, looked up): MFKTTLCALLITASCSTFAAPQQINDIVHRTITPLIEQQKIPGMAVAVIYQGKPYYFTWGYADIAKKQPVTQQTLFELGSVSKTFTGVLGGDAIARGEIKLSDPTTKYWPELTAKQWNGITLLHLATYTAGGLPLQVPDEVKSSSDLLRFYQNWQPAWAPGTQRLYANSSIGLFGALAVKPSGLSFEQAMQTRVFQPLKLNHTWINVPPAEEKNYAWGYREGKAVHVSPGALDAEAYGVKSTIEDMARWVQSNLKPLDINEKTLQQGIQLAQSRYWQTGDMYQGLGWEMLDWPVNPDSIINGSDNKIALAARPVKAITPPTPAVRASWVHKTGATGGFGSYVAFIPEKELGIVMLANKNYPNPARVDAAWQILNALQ
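AmpC (5.3 nM in the dispensed reagent) in 20 mM phosphate pH 7.0 with 0.01% (detergent screen) or 0.0001% Triton X-100 was preincubated with compounds for 15 min at room temperature. Nitrocefin was then added from an 800 uM solution, and hydrolysis was followed at 480 nm.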
RE007 growth inh = qHTS Assay for Inhibitors of the HIV-1 protein Vpr. AID 651644, 2012. 0.21% of 360,000 active. S. pombe RE007 Vpr strain, BacTiter-Glo ATP luminescence, 24 h. Potency, µM (series often up to 92.2 µM), for inactives: at the highest dose activity change, negative = less growth, actives largely listed as inhibitors; active = well fitted falling curve with a large enough effect; inconclusive = small, poorly fitted or top-dose-only effect; inactive = no such curve, though single readings can be large or run the other way; also: nearly all actives have a fitted effect of over 50% in size
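Fission yeast strain RE007, carrying one chromosomally integrated HIV-1 vpr copy, was seeded at OD 0.01 in PMG+AL medium with 23 nL pinned compound. After 24 h at 30 °C and 99% humidity, viability was read by BacTiter-Glo luminescence.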
Sm TGR block = qHTS Assay for the Inhibitors of Schistosoma Mansoni Peroxiredoxins | purified TGR, DTNB reduction, TNB absorbance 405 nm | 3% of 360,000 active | Potency, µM (titrated, usually from 114 µM), for the others: at the highest dose activity change, negative = inhibition, most hits filed as inhibitors | Schistosoma mansoni thioredoxin glutathione reductase (TGR), Q962Y6; also: nearly all actives have a fitted effect of over 60% in size
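Kinetic colorimetric format: TGR-catalysed, NADPH-driven DTNB reduction monitored via TNB absorbance. Enzyme dispensed at 20 nM; compound exposure 15 min at room temperature before reaction start.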
AmpC no deterg = qHTS Inhibitors of AmpC Beta-Lactamase (assay without detergent) | AmpC nitrocefin hydrolysis, absorbance 480 nm, 0.0001% Triton | 0.52% of 330,000 active | P00811 | AID 485341, 2010 | Potency, µM (top dose mostly 57.1 µM), for inactives: at the highest dose activity change, negative = inhibition, most hits filed as inhibitors;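 also: plate controls were no compound for no effect and no enzyme for full effect; nearly all actives have a fitted effect of over 20% in size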
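20 mM phosphate pH 7.0 + 0.01% (detergent screen) or 0.0001% Triton X-100; 5.3 nM AmpC reagent; cpd preinc 15 min RT; nitrocefin (800 uM stock) to start; A480 q20 s × 4 min; Activity was normalised to no-enzyme and no-compound control wells.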
* marks the source's active call; other numbers are inactive results; ? = inconclusive; . = not tested or not shown; [ ] = dose if it differs, or a comment. Unless noted, calls follow the shape of the dose curve; as a rule, active = well fitted curve in the direction sought with a large enough effect; inconclusive = small, poorly fitted or top-dose-only effect, or another doubt; inactive = no such curve, though single readings can be large; an effect the other way counts as inactive or inconclusive. Unless noted, % is scaled to controls: 0 for no effect and ±100 for the full control effect; potency is read from the fitted curve at half-maximal effect.

SMILES	AMA1-RON2 inh	AmpC inh detg	RE007 growth inh	Sm TGR block	AmpC no deterg
O=C1c2cccc3cccc(c23)C(=O)N1c1nccs1	-5.2%	?	7.8%	0.0%	-6.6%
CN(C)c1ccc(CN(C(=O)/C=C/c2ccco2)C2CCS(=O)(=O)C2)cc1 (centres undefined)	-13.2%	-2.5%	3.6%	25.1µM*	14.7%
COc1ccc(-n2nc([N+](=O)[O-])c(=NCCC3=CCCCC3)n2O)cc1	15.8µM*	5.0%	6.2%	-1.7%	2.0%
Cc1ccc(-n2c([O-])nc(-[n+]3ccccc3)c2C=O)cc1	-3.9%	3.7%	11.5%	39.8µM*	-7.3%
COc1ccc(N(C(=O)CCl)C(C(=O)NCCc2ccccc2)c2cccs2)cc1 (centres undefined)	1.4%	-17.2%	28.3%	10µM*	-10.6%
Cc1cc(C(=O)O)ccc1N=Cc1c(O)ccc2ccccc12	20.3%	?	-13.4%	50.1µM*	-22.2%
Cc1cc(C)n(CCc2nc(-c3cccs3)cs2)n1	7.8%	-3.7%	-16.9%	-0.4%	-8.3%
COc1cc(CNc2cccc3[nH]c(C(F)(F)F)nc23)cc(OC)c1	42.7%	-0.3%	0.5%	22.4µM*	-10.2%
C#CCOc1ccc(Br)cc1C(c1c(C)[nH][nH]c1=O)c1c(C)[nH][nH]c1=O	3.3%	3.6%	-8.0%	44.7µM*	-21.1%
Cc1ccc(CSC2=Nc3ccccc3C3=NC(CC(=O)NCc4ccco4)C(=O)N23)cc1 (centres undefined)	-21.0%	-11.1%	5.0%	35.5µM*	52.1%
O=C1C2C(C(=O)N1Cc1ccco1)C1C=CC2C12CC2 (centres undefined)	3.3%	-1.3%	-7.9%	-18.0%	-8.8%
COc1ccc(C(=O)CCC(=O)Nc2cc(Cl)c(O)c(Cl)c2)cc1	-8.0%	-6.4%	-3.0%	35.5µM*	-36.8%
O=C(CCNc1cccc(Cl)c1)c1ccco1	9.9%	?	-29.8%	11.2µM*	-16.6%
COc1ccc(CNc2cccc3[nH]c(C(F)(F)F)nc23)cc1	48.9%	3.7%	4.4%	31.6µM*	-18.8%
CC(=O)Nc1nonc1-c1nnc(SCc2ccccc2F)n1C	.	0.2%	.	2.5%	.
CN1CSC2=C(C#N)C(c3cccc(OCc4ccccc4)c3)CC(=O)N2C1 (centres undefined)	58.6%	?	-5.2%	0.0%	-28.7%
O=S(=O)(c1ccccc1)N1CCN(C2CCN(Cc3ccccc3)CC2)CC1	28.8%	-17.0%	-1.8%	3.3%	-15.5%
CN(C)C(=S)SSC(=S)N(C)C	-2.3%	79.4µM*	3.16µM*	-33.4%	?
Cc1cc(C)cc(NC(=O)C2CCCN2S(=O)(=O)c2cccc3nsnc23)c1 (centres undefined)	.	-1.8%	.	1.6%	.
CCN(CCO)c1ccc(NC(=S)Nc2cccc(S(=O)(=O)N(C)C)c2)cc1	-6.8%	-9.3%	-8.6%	39.8µM*	-21.9%
CC1(C)CC(=O)C(C=NCCN2CCN(C(=O)Cc3ccc(Cl)cc3)CC2)=C(O)C1	55.2%	-15.0%	12.9%	?	94.4%
CCc1ccc(-n2c(CCC(=O)O)ccc2-c2ccc(F)cc2)cc1	.	-5.5%	.	?	.
COc1ccc(S(=O)(=O)N2CCCC2CNC(=O)C(=O)NCc2ccccc2)cc1 (centres undefined)	9.3%	?	13.9%	2.9%	31.6µM*
Cc1ccc(/C=C/C(=O)N2CCc3ccccc32)o1	-23.0%	1.9%	-90.4%	44.7µM*	-33.5%
CCCn1nc(NC(=O)c2ccco2)c2cc3ccccc3nc21	23.4%	?	-5.3%	44.7µM*	-4.1%[2.29 µM]
SMILES	AMA1-RON2 inh	AmpC inh detg	RE007 growth inh	Sm TGR block	AmpC no deterg
c1ccc2nc(N3CCCC3)c(N3CCCC3)nc2c1	112.1%	12.1%	-4.5%	12.7%	-6.9%
Cc1ccc(NCCC(=O)c2cccc([N+](=O)[O-])c2)cc1	?	?	5.62µM*	0.398µM*	-21.5%
CCOc1ccc(Nc2cc(=O)n(C)c(=O)n2C)cc1	-3.2%	?	8.1%	0.9%	-6.0%
C=CCc1ccc(OC(=O)NC2CCCCC2)c(OC)c1	0.6%	-11.8%	19.3%	22.4µM*	-23.3%
Cc1nc(SCc2cccc(Cl)c2)nc2c1CCCC2	.	21.1%	.	1.6%	.
O=C1NC(=O)C(=Cc2cccs2)C(=O)N1	0.3%	.	8.8%	.	.
Cc1ccc(S(=O)(=O)N2CCCNCC2)cc1	0.1%	-16.5%	-11.8%	15.8µM*	-1.5%
COc1cccc(CN2CCCN(S(=O)(=O)c3ccc(Br)cc3)CC2)c1	0.0%	-7.1%	-24.3%	39.8µM*	3.4%
Cc1ccc(S(=O)(=O)C(CNC(=O)C(=O)NCc2ccc(Cl)cc2)c2cccs2)cc1 (centres undefined)	.	-4.4%	.	22.4µM*	.
O=C(CCC1N=C2c3ccccc3N=C(SCc3ccc(F)cc3)N2C1=O)NCc1ccco1 (centres undefined)	-5.7%	3.6%	1.1%	25.1µM*	84.4%
Cc1ccc(/C=C2/SC(=O)NC2=S)o1	-24.4%	3.3%	-17.7%	?	-41.6%
Cc1c(NC(=O)c2c(N)sc3c2CCCC3)c(=O)n(-c2ccccc2)n1C	27.8%	3.4%	0.2%	22.4µM*	58.1%
CCCOc1ccc(N2C(=O)CC(N3CCN(CCN=CC4=C(O)CC(C)(C)CC4=O)CC3)C2=O)cc1 (centres undefined)	47.3%	-3.8%	?	.	167.1%
CN1CCN(C(=O)Nc2ccccc2CC[N+](=O)[O-])CC1	7.3%	3.8%	22.2%	31.6µM*	-8.7%
NS(=O)(=O)c1ccc(-c2ccc(/C=C3\C(=O)Nc4ccccc43)o2)cc1	.	?	.	-26.5%	-36.7%
Cc1nnc2c(N3CCN(c4ccccc4)CC3)nc3ccc(C(=O)c4ccccc4)cc3n12	.	16.2%	.	5.5%	.
Cn1nnc(NC(=S)NC(=O)/C=C/c2ccco2)n1	5.9%	3.4%	-9.2%	3.16µM*	-33.7%
CC1=NN(c2ccccc2)C(=O)C1/C=C1/C(=O)NC(=O)N(c2cccc(C)c2)C1=O (centres undefined)	.	-9.2%	.	0.0%	-32.4%
O=C(CSc1nc2c(c(=O)[nH]1)CN(Cc1ccc(F)cc1)CC2)Nc1cccc(C(F)(F)F)c1	.	2.4%	.	-0.8%	.
Oc1ccc2ccccc2c1C=NC12CN3CCN(CN(C3)C1)C2	60.4%	-0.6%	-9.1%	44.7µM*	-21.2%
CCN(CC)C(=O)c1sc(NC(=O)Cc2cccs2)c(C#N)c1C	?	?	-11.3%	-8.0%	-13.5%
O=C(CN1CCCN(S(=O)(=O)c2ccc(Br)cc2)CC1)Nc1cccc(C(F)(F)F)c1	.	2.4%	.	35.5µM*	.
